Activity calls are given as the source filed them.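 The calls were made as follows, unless noted: active = compounds lowering colon cancer cell viability after pretreatment blocking the GSK3B kinase; inactive = the rest.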
Key:
[1] = stimulators of insulin release from INS-1E, primary screen, cell-based, 5 mM glucose, NPC library (AID 1117329;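 active = compound raises insulin release from rat beta cells at 5 mM glucose, no numeric limit stated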); details: rat INS-1E insulin secretion, at 10 µM, stronger effect = higher value
[2] = growth inhibition of GSK3B-pretreated HCT116 cells – cell-based, CellTiter-Glo, 0.2 to 20 µM (AID 1117336); details: HCT116 viability after GSK3B inhibitor, at 20 µM, stronger effect = higher value
[3] = inhibition of endothelial tube formation, primary screen, imaging, VEGF stimulated, CD31 staining, tube area, NPC library (AID 1117340;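 active = compound that reduces growth-factor-driven endothelial tube area in a mixed cell culture, no cutoff stated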); details: VEGF-stimulated ADSC/ECFC co-culture, at 10 µM, stronger effect = higher value
[4] = GLP1 release stimulators, primary, NCI-H716, NPC library (AID 1117341;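 active = compound raises GLP1 secretion from the human gut endocrine cells, with no numeric limit stated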); details: NCI-H716 cells, at 10 µM, stronger effect = higher value
[5] = HCT116 colon cancer cell growth inhibition, primary screen, CellTiter-Glo luminescence, NPC library (AID 1117342;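 active = compounds that lower survival of HCT116 colon cancer cells in the luminescence readout, no numeric limit stated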); details: at 20 µM (top of the series)
[6] = reduced SW480 viability measured with CellTiter-Glo, NPC library, primary (AID 1117343;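 active = compounds that lower viability of the colon cancer cells in the luminescence readout, with no numeric limit stated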); details: CellTiter-Glo luminescence; at 20 µM (top of the series)
[7] = NPC library primary testing for decreased DLD-1 cell viability via CellTiter-Glo (AID 1117346;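 active = compounds that lower survival of DLD-1 colon cancer cells in the luminescence readout, no cutoff given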); details: DLD-1 viability, CellTiter-Glo luminescence; at 20 µM (top of the series)
[8] = molecular target: 6-phosphogluconate dehydrogenase, decarboxylating (Homo sapiens) (UniProt P52209); assay: inhibition of human phosphogluconate dehydrogenase – biochemical, recombinant enzyme, NADPH absorbance, primary screen (AID 1159550;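 active = at least 20% inhibition of 6-phosphogluconate dehydrogenase activity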); details: recombinant 6PGD, NADPH absorbance 341 nm; at 10 µM; stronger effect = higher value
Sequence of 6-phosphogluconate dehydrogenase, decarboxylating (Homo sapiens) (P52209 whole entry, looked up): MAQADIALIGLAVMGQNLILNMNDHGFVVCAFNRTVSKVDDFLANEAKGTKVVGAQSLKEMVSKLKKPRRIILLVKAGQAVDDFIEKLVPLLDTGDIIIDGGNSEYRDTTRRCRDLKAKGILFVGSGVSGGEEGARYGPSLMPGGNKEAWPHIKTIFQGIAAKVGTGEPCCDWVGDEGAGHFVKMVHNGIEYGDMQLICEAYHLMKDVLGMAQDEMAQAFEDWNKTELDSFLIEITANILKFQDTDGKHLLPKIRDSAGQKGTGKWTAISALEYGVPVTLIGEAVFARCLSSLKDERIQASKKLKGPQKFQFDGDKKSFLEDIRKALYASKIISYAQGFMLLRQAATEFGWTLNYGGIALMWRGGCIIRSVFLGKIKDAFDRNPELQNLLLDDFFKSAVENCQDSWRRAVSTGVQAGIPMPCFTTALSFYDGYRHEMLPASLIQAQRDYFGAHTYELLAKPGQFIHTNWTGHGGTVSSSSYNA

[9] = EMT-state selective cytotoxicity in co-culture – imaging, PC-3E GFP, TEM4-18 mCherry, primary screen (AID 1345086;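 active = compounds killing one labelled cell type while sparing the other, by normalised counts and ratio limits, not self-fluorescent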;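 as to all read-outs here: cells exposed to compound for 72 h before imaging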;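 as to red/green cell ratio (normalised): normalised mesenchymal count divided by normalised epithelial count so high means epithelial killing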); details: PC-3E GFP / TEM4-18 mCherry co-culture, imaging cell counts, at 1 µM; for red/green cell ratio (normalised): actives lie on both sides, counts scaled to control wells, 1 = unselective
[10] = measured here: epithelial PC-3E GFP cell survival
[11] = measured here: mesenchymal TEM4-18 mCherry cell survival

CN1CCC(OC(c2ccccc2)c2ccccc2)CC1
inactive: insulin secretion stimulation [1] 6.2% | viability decrease [2] -31.3% | tube area decrease [3] 13.8% | GLP1 secretion stimulation [4] 4.2% | inhibition of viability [5] 35.4% | viability decrease (inhibition) [6] 37.7% | viability decrease (inhibition) [7] -6.7% | inhibition [8] 10.6% | red/green cell ratio (normalised) [9] 1.14
1.2: normalised cell number [9, 11]
1.05: normalised cell number [9, 10]

CO/N=C1\CN(c2nc3c(cc2F)c(=O)c(C(=O)O)cn3C2CC2)CC1CN (stereo not given)
1.24: normalised cell number [9, 11]
inactive: insulin secretion stimulation [1] 3% | viability decrease [2] -23.6% | tube area decrease [3] -6.9% | GLP1 secretion stimulation [4] 1.1% | inhibition of viability [5] -15% | viability decrease (inhibition) [6] -14.7% | viability decrease (inhibition) [7] -7.2% | inhibition [8] 2.88% | red/green cell ratio (normalised) [9] 0.94
1.32: normalised cell number [9, 10]

O=C1c2c(O)cccc2Cc2cccc(O)c21
active: tube area decrease [3] 108% | viability decrease (inhibition) [6] 61.6% | viability decrease (inhibition) [7] 53.6%
inactive: insulin secretion stimulation [1] 0.8% | viability decrease [2] 38.5% | GLP1 secretion stimulation [4] -2.2% | inhibition of viability [5] 30.9% | inhibition [8] -1.39% | red/green cell ratio (normalised) [9] 0.95
1.25: normalised cell number [9, 10]
1.19: normalised cell number [9, 11]

COc1ccc(CN(CCN(C)C)c2ncccn2)cc1
1.04: normalised cell number [9, 10]
inactive: insulin secretion stimulation [1] 1.5% | viability decrease [2] -26.6% | tube area decrease [3] 5% | GLP1 secretion stimulation [4] 4.9% | inhibition of viability [5] 14.6% | viability decrease (inhibition) [6] 4.3% | viability decrease (inhibition) [7] -22.1% | inhibition [8] 0.837% | red/green cell ratio (normalised) [9] 1.15
1.2: normalised cell number [9, 11]

CCOc1ccc(NC(C)=O)cc1
active: viability decrease (inhibition) [6] 104%
1.35: normalised cell number [9, 11]
1.07: normalised cell number [9, 10]
inactive: insulin secretion stimulation [1] -2.2% | viability decrease [2] -4.8% | tube area decrease [3] -16.7% | GLP1 secretion stimulation [4] 4.4% | inhibition of viability [5] -24.5% | viability decrease (inhibition) [7] -6.2% | inhibition [8] 5.26% | red/green cell ratio (normalised) [9] 1.26

C[N+](C)(C)CCOC(N)=O
inactive: insulin secretion stimulation [1] -0.5% | viability decrease [2] 1.3% | tube area decrease [3] -7.7% | GLP1 secretion stimulation [4] 2.2% | inhibition of viability [5] -2.4% | viability decrease (inhibition) [6] -4.8% | viability decrease (inhibition) [7] -12.5% | inhibition [8] -13.5% | red/green cell ratio (normalised) [9] 1.21
1.03: normalised cell number [9, 11]
0.85: normalised cell number [9, 10]

CCCCOc1ccc(OCCCN2CCOCC2)cc1
inactive: insulin secretion stimulation [1] 0.6% | viability decrease [2] -10.8% | tube area decrease [3] 15.4% | GLP1 secretion stimulation [4] -1.7% | inhibition of viability [5] 24.8% | viability decrease (inhibition) [6] 46.8% | viability decrease (inhibition) [7] 22.7% | inhibition [8] -17.9% | red/green cell ratio (normalised) [9] 0.85
1.15: normalised cell number [9, 10]
0.98: normalised cell number [9, 11]

COc1ccc(-c2cc(C(F)F)nn2-c2ccc(S(N)(=O)=O)cc2)cc1F
1.12: normalised cell number [9, 10]
inactive: insulin secretion stimulation [1] -0.6% | viability decrease [2] -65.6% | tube area decrease [3] 10.3% | GLP1 secretion stimulation [4] 5.7% | inhibition of viability [5] 22.3% | viability decrease (inhibition) [6] 6.3% | viability decrease (inhibition) [7] 1.8% | inhibition [8] -12.8% | red/green cell ratio (normalised) [9] 0.98
1.1: normalised cell number [9, 11]

Cc1cc(-c2ccccc2)nnc1NCCN1CCOCC1
1.08: normalised cell number [9, 11]
inactive: insulin secretion stimulation [1] -1.9% | viability decrease [2] -42.6% | tube area decrease [3] 6.8% | GLP1 secretion stimulation [4] 0.4% | inhibition of viability [5] 6.4% | viability decrease (inhibition) [6] 12.4% | viability decrease (inhibition) [7] -6.5% | inhibition [8] 3.56% | red/green cell ratio (normalised) [9] 1.08
1.01: normalised cell number [9, 10]

CC(=O)Nc1cccc(O)c1
inactive: insulin secretion stimulation [1] 1.1% | viability decrease [2] -1.55% | tube area decrease [3] -19.6% | GLP1 secretion stimulation [4] -0.3% | inhibition of viability [5] -14.5% | viability decrease (inhibition) [6] 32.8% | viability decrease (inhibition) [7] 4.35% | inhibition [8] 11.9% | red/green cell ratio (normalised) [9] 0.95
0.79: normalised cell number [9, 11]
0.83: normalised cell number [9, 10]

O=C(O)[C@@H]1[C@H]2C[C@H]3c4[nH]c5ccccc5c4CCN3C[C@@H]2CC[C@@H]1O
0.95: normalised cell number [9, 11]
0.89: normalised cell number [9, 10]
inactive: insulin secretion stimulation [1] -0.3% | viability decrease [2] -25.2% | tube area decrease [3] 9.1% | GLP1 secretion stimulation [4] 0.3% | inhibition of viability [5] -4.53% | viability decrease (inhibition) [6] 13% | viability decrease (inhibition) [7] -18.9% | inhibition [8] 2.44% | red/green cell ratio (normalised) [9] 1.08

Cc1cc(=O)n(-c2ccccc2)n1C
1.24: normalised cell number [9, 10]
1.26: normalised cell number [9, 11]
inactive: insulin secretion stimulation [1] -0.2% | viability decrease [2] -26.3% | tube area decrease [3] -3.4% | GLP1 secretion stimulation [4] 0.4% | inhibition of viability [5] 1.15% | viability decrease (inhibition) [6] 4% | viability decrease (inhibition) [7] -8.2% | inhibition [8] 6.71% | red/green cell ratio (normalised) [9] 1.02

C[N+]12CCC(CC1)C(OC(=O)C(O)(c1ccccc1)c1ccccc1)C2 (stereo not given)
inactive: insulin secretion stimulation [1] -0.3% | viability decrease [2] -30.2% | tube area decrease [3] 0.5% | GLP1 secretion stimulation [4] -3.1% | inhibition of viability [5] 10.6% | viability decrease (inhibition) [6] 22.9% | viability decrease (inhibition) [7] -13.7% | inhibition [8] 11.7% | red/green cell ratio (normalised) [9] 1.14
1.17: normalised cell number [9, 10]
1.33: normalised cell number [9, 11]

CCN(CC)CCNc1ccc(CO)c2sc3ccccc3c(=O)c12
inactive: insulin secretion stimulation [1] 0.6% | viability decrease [2] 24.4% | GLP1 secretion stimulation [4] 10.2% | viability decrease (inhibition) [7] 35.6% | inhibition [8] 7.31% | red/green cell ratio (normalised) [9] 1.17
0.74: normalised cell number [9, 11]
active: tube area decrease [3] 76% | inhibition of viability [5] 78.1% | viability decrease (inhibition) [6] 74.7%
0.63: normalised cell number [9, 10]

CN(C)/N=N/c1nc[nH]c1C(N)=O
inactive: insulin secretion stimulation [1] 1.8% | viability decrease [2] -107% | GLP1 secretion stimulation [4] -1.3% | inhibition of viability [5] -2.45% | viability decrease (inhibition) [6] 34.5% | viability decrease (inhibition) [7] -4.2% | inhibition [8] -2.23% | red/green cell ratio (normalised) [9] 0.71
active: tube area decrease [3] 85.4%
1.47: normalised cell number [9, 10]
1.04: normalised cell number [9, 11]
